Compound activity from PubChem BioAssay.
mHtt clearance = compounds clearing mutant huntingtin protein; HeLa Exon1htt(103Q)mCFP, aggregate imaging; zero = plate's median compound well; inhibition, % at 1.5 µM; actives 0.42% (n = 47,000); AID 853;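 active means inhibition of aggregate fluorescence above about 70%, also judged a hit by eye on the cell image, limit read from the data, passing the limit was not always enough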;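 further: cells exposed to compound for three days before fixation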
M1 ag = agonists of M1 muscarinic receptor; CHO-M1 cells, Fluo-4 calcium fluorescence, agonist mode; active compounds read high; AID 626; B-score at 10 µM; actives 3% (n = 64,000);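 active means fluorescence rise, raw or as B-score row- and column-corrected plate score, outside the 99.7% band of its plate's samples, either direction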
WNV NS2B-NS3 inh = blocks West Nile virus NS2B-NS3 protease activity. P06935. WNV NS2B-NS3 protease, fluorogenic substrate Ex360/Em465; active compounds read low. z-score (no concentration beside the values). actives 0.18% (n = 65,000); in the data active means z-score below about -3
Target sequence (P06935 1371-1501 limits assumed): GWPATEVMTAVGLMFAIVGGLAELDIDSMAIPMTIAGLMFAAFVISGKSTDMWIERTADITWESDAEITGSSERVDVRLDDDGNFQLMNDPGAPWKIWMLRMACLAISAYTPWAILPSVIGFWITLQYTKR
Target sequence (P06935 1502-1679 limits assumed): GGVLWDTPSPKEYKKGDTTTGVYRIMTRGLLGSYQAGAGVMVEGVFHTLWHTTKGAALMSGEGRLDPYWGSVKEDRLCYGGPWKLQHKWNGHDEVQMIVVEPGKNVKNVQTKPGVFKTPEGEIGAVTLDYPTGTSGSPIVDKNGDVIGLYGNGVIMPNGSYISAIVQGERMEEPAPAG
D1 allo mod = allosterically modulates the human D1 dopamine receptor. P21728. HEK293 D1, CRE-luciferase, dopamine EC30 potentiation; actives deviate in either direction. B-score at 10 µM. actives 5.9% (n = 58,000). AID 641;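 active means luminescence count or its row- and column-corrected plate score outside the 99.7% band of the plate's sample wells, on either side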
M1 antagonist = blocks the rat M1 muscarinic receptor response to acetylcholine; P08482; CHO-M1 cells, Fluo-4 calcium, ACh EC80 antagonist mode; active compounds read low; B-score at 10 µM; actives 3.4% (n = 64,000); AID 628;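 active means calcium fluorescence response, raw or row-and-column corrected B-score, differing from the plate sample mean either way at a set confidence level, mostly lower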
D1 mod confirm = D1 receptor (human) allosteric modulation, confirmed. shares compounds with D1 allo mod. HEK293 D1 CRE-luciferase, dopamine EC30 potentiation; active compounds read high. luminescence at 10 µM. actives 88% (n = 2,200);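 active means luminescence in either of two replicates above the same-plate mean plus 3 SD of the low-dose dopamine control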
D1 no dopamine = activates D1 CRE-luciferase signal without dopamine present; HEK293 D1 CRE-luciferase, luminescence, no dopamine; active compounds read high; shares compounds with D1 allo mod; luminescence at 10 µM; actives 0.8% (n = 1,900); in the data active means luminescence above about 3900
Isoprot counter = isoproterenol response counter-screen activity for D1 modulators; shares compounds with D1 allo mod; HEK293 D1 CRE-luciferase, isoproterenol EC30 counter-screen; calls only at 10 µM; actives 63% (n = 2,200); AID 647;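 active means luminescence in either replicate above plate mean of wells with a partly effective reference agonist dose plus 3 SD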;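 further: isoproterenol raises cAMP through native beta-adrenoceptor Gs so signal bypasses D1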
Numbers without * were called inactive; i = inactive; ? = inconclusive; · = no result given; + = active, no number. In the library only some 8.9% were active in any assay of this set; here they are far more common.

SMILES	mHtt clearance	M1 ag	WNV NS2B-NS3 inh	D1 allo mod	M1 antagonist	D1 mod confirm	D1 no dopamine	Isoprot counter
CCOC(=O)N1CCN(S(=O)(=O)c2ccc3c(c2)CCN3C(=O)C2CCC2)CC1	·	0.43	-0.06	3.3*	0.7	7472*	1692	i
Cc1ccc(CNS(=O)(=O)NCc2ccccc2)cc1	16	·	·	·	·	·	·	·
Cc1noc(C)c1S(=O)(=O)NCCCN1CCN(Cc2ccccc2)CC1	·	0.1	-0.87	0.18	-2.4	·	·	·
CN1CCN(CCCNC(=O)Cn2ncc3c4ccccc4n(C)c3c2=O)CC1	·	1.2	0.04	-0.11	0.014	·	·	·
COc1ccc(S(=O)(=O)N2CCOCC2)cc1C(C)C	21	1.1	1.6	1.1	0.74	·	·	·
COc1ccc2cc(C(=O)c3ccccc3)c(=O)oc2c1	-7	·	·	·	·	·	·	·
CCOC(=O)c1nnn(-c2nonc2N)c1-c1ccc(C)cc1	4	·	·	·	·	·	·	·
CCOC(=O)c1c(NC(=O)CSc2nnc(-c3cccnc3)o2)sc(C(C)=O)c1C	·	0.57	0.87	4*	-0.05	6332*	1464	+
CCOC(=O)N1CCC(N2C(=O)c3ccccc3C2Nc2ccccc2C)CC1 (stereo not given)	-94	0.78	0.14	0.66	0.4	·	·	·
O=C(c1ccc(S(=O)(=O)N2CCCCC2)cc1)N1CCN(c2ccccc2)CC1	41	0.5	0.2	1.3	-1.1	·	·	·
CCCSc1oc(-c2ccco2)nc1S(=O)(=O)c1ccccc1	22	0.018	-0.78	17*	-1.3	14944*	1692	+
COc1cc2[nH]c(=O)n(CCC(=O)N3CCN(c4cccc(C)c4C)CC3)c(=O)c2cc1OC	39	-0.43	-0.2	-0.66	1.1	·	·	·
O=C(NCCN1CCN(c2ccccc2)CC1)C1CCN(S(=O)(=O)N2CCOCC2)CC1	-20	0.27	0.67	-0.061	-0.0075	·	·	·
COC(=O)c1cccc(CSc2nnc(-c3ccco3)n2-c2ccccc2)c1	·	-0.041	1.6	4.2*	-0.46	17968*	1916	+
Cc1cc(C)n2c3c(c(C#N)c2n1)CCCC3	-29	0.59	0.25	2.9*	1.1	9512*	1860	i
CCOc1ccc(OCC)c(NC(=O)CC2Oc3ccc(C)cc3NC2=O)c1 (stereo not given)	9	-0.049	0.11	2.7*	0.033	6392	1720	i
Cc1cc(C)n(CCc2nc3c4ccccc4n(CC(=O)Nc4ccc(Cl)cc4F)c(=O)n3n2)n1	·	-1.2	-0.65	0.024	0.31	·	·	·
O=C(c1ccco1)N1CCN(S(=O)(=O)c2ccc3c(c2)CCN3C(=O)C2CCC2)CC1	-26	1.2	0.43	2.6*	-0.56	11588*	1732	+
Nc1nc(SCc2ccc3c(c2)OCCO3)n[nH]1	-76	-0.011	-0.34	4.9*	0.57	9268*	1676	i
O=C(NC(NC1CCS(=O)(=O)C1)C(=O)c1ccccc1)c1ccc(Cl)cc1 (stereo not given)	14	-0.088	0.52	0.3	-0.064	·	·	·
Cc1nc2sc3c(c2c(=O)[nH]1)CCC3	·	0.41	0.02	3.1*	0.061	11308*	1476	i
NC(=O)C1(N2CCCCC2)CCN(c2ccc3nnc(-c4ccccc4)n3n2)CC1	?	-0.07	0.24	11*	-0.45	18940*	·	+
O=C1OCCC1Sc1ncnc2sc3c(c12)CCC3 (stereo not given)	·	-0.35	0.46	5.2*	0.21	7272*	1564	i
O=c1[nH]c2c(s1)C(c1ccco1)C1C3CCC(C3)C1S2 (stereo not given)	·	-0.62	-0.4	26*	-0.9	19088*	1756	+
Cc1cc(C(=O)N2CCc3ccccc32)n(-c2ccccc2)n1	·	1.2	-1.6	5.8*	1.2	10356*	1556	+
COc1cccc(N2CCN(Cc3nc(N)nc(N4CCCc5ccccc54)n3)CC2)c1	23	1.2	0.14	4.9*	0.52	11368*	1496	+
Cc1nn2c(-c3ccncc3)nnc2c2ccccc12	-75	1.2	-1.8	2.7*	-0.38	6068*	1544	+
